Only some compounds are listed: those with a hit (about 7.3% of all), similar ones and a draw of the others.
HCV inh: inhibitors of hepatitis C virus infection | Huh7.5.1 HCVcc-Cre infection, luciferase reporter, 44 h | hit rate 3.4% among 340,000 | Potency, µM (highest dose often 41.8 µM), for the others: top-dose activity change, negative = inhibition, actives largely listed as inhibitors | AID 651820; active means well fitted inhibition curve with a large enough effect; inconclusive means small, poorly fitted or top-dose-only effect, or another doubt; inactive means no such curve, though single readings can be large or run the other way; further: potency means the concentration at half of the fitted maximal effect
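Luciferase read-out (15 sec integration) after a 15 min room-temperature substrate step quantifies HCVcc-Cre infection. Cells, 1,000 per well, had compound added 4 h post-plating, then virus at ~0.5 moi, and were cultured 44 h.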
FMDV inh: foot and mouth disease virus antiviral activity; Potency, µM (highest dose often 57.9 µM), without a hit: at the highest dose activity change, negative = inhibition, actives largely listed as inhibitors; hit rate 1.2% among 410,000; FMDV antiviral cell-based qHTS; calls by dose curve; tested in HEK293T cells; further: read-out not given here; potency means the concentration at half of the fitted maximal effect; nearly all actives have a fitted effect of over 45% in size
HCMV antiviral: human cytomegalovirus inhibition; hit rate 4.5% among 410,000; activity change, negative = inhibition, % at 57.5 µM; AID 1259415; HFF cells, HCMV-luciferase reporter, 72 h; stronger effect = lower value; in the data active means activity change below about -60%; inconclusive means no clear call, values can overlap the other calls; inactive means above about -39%
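Luciferase read-out from HCMV-luciferase-infected HFFs (MOI 1 PFU/cell) 72 h post infection at 37C; compounds added after 16 h cell attachment; activity normalized between buffer-only basal and Salinomycin (10uM) inhibitor controls.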
VACV mCherry inh: vaccinia inhibition (mCherry reporter); Potency, µM (series often up to 36.5 µM), inactives show at the top dose activity change, negative = inhibition, hits mostly inhibitors; Vaccinia virus mCherry reporter infection, fluorescence; hit rate 0.63% among 310,000; calls by dose curve; tested in A549 cells; further: potency means the concentration at half of the fitted maximal effect; nearly all actives have a fitted effect of over 35% in size
VACV Venus inh: vaccinia inhibition (Venus reporter); Vaccinia virus Venus reporter expression, fluorescence; Potency, µM (doses to about 36.5 µM), for inactives: at the top dose activity change, negative = inhibition, most hits filed as inhibitors; hit rate 0.46% among 330,000; AID 720580; calls by dose curve; tested in A549 cells; further: potency means the concentration at half of the fitted maximal effect; nearly all actives have a fitted effect of over 30% in size
The depositor's hits bear a star; i = inactive; ? = inconclusive; / = no result shown; + = active, no number; [ ] = another dose, or the depositor's remark. On the % scale 0 is the no-effect control and ±100 the full control effect.

SMILES | HCV inh | FMDV inh | HCMV antiviral | VACV mCherry inh | VACV Venus inh
O=C(CCCc1c[nH]c2ccccc12)Nc1ncccc1O | -9% | -15% | -88* | / | /
Cc1cc(C)nc(NC(=O)/C=C/c2ccccc2Cl)n1 | -30% | 34% | 10 | / | -10%
CCOc1ccc(OCCCCn2ccnc2)cc1 | -7% | -8% | -61* | i | -15%
O=C(Nc1nc2ccccc2n1CCN1CCOCC1)c1ccccc1 | -17% | -20% | 5 | -4% | -14%
CCN(c1ccccc1)S(=O)(=O)c1ccc(Cl)nc1 | 2% | -10% | 3 | -12% | -16%
CC1(C)Cc2c(c(N3CCOCC3)nc3sc4c(NCCN)ncnc4c23)CO1 | 7.1µM* | -12% | 0 | / | /
CCOC(=O)COc1ccc(/C=C/[N+](=O)[O-])c(OCC(=O)OCC)c1 | ? | 14µM* | -105* | / | /
O=C(CSc1ncnc2c1cnn2-c1ccc(F)cc1)NC1CCCC1 | 6.3µM* | ? | -17 | -11% | -9%
COc1cccc(Nc2nc(-c3ccccc3)c3cc(C)ccc3n2)c1 | / | -20% | -36 | -11% | -7%
CCOc1ccc(OCC)c(NC(=O)Cn2nc(CC)n3c(cc4sccc43)c2=O)c1 | / | 22% | 1 | -19% | -19%
CN(C)c1nc(-c2ccccc2)nc(-c2ccc(Cl)cc2)c1C#N | 14% | -17% | -25 | / | 6%
Cc1cc(-c2ccccc2)nc(SCC(=O)N2CCCC2)n1 | 25µM* | -14% | ? | -2% | 4%
CCC1CCCCN1CCCNC(=O)c1[nH]c2ccccc2c1Sc1ccc(Cl)cc1 (stereo unspecified) | / | -19% | 1 | -11% | -22%
CCC(C)NC(=O)CSc1nc2cc3c(cc2c(=O)n1CCCC(=O)NCCc1ccc(OC)c(OC)c1)OCO3 (stereo unspecified) | / | -5% | 1 | -11% | -16%
CCOc1cc(C(=O)CSc2nnc(CNc3ccc(Cl)cc3)o2)ccc1NC(=O)CC | 11µM* | ? | -87* | ? | 13µM*
O=C(Nc1ccc2c(c1)CCC2)c1cccc(S(=O)(=O)N2CCN(c3ccccc3)CC2)c1 | 0.56µM* | -6% | -15 | / | /
Cc1cccc(NC(=O)c2sc3nc(-c4ccccc4)cn3c2C)c1C | / | 28% | 2 | -12% | -11%
Cc1ccccc1-c1cncnc1NCc1cccs1 | / | -16% | / | / | /
CC(=O)N1CCC[C@H]1C(=O)NCC1Cc2cc(C)cc(-c3ccc(Cl)cc3)c2O1 (stereo partly specified) | / | -4% | / | -17% | -10%
CC(=O)Nc1ccc(/C=C/c2ccncc2)cc1 | / | / | / | -13% | 8%
Cc1ccc(NC(=O)C2=C(c3ccccc3)S(=O)(=O)CCS2(=O)=O)cc1 | 11µM* | 25µM* | -99* | ? | ?
CCOc1cc(/C=C2/SC(=Nc3ccccc3)N(Cc3cccnc3)C2=O)ccc1OCC#N | ? | ? | -60* | -18%[1.46 µM] | -26%
COc1ccccc1C1CCCN1Cc1nc(-c2cc3c(cc2Cl)OCO3)oc1C (stereo unspecified) | -20% | -20% | -24 | ? | -1%
CC1(C)C(=O)C=C[C@@]2(C)C1=C(O)C(=O)[C@@]1(C)C2CC[C@@]2(C)C(c3ccoc3)C[C@H]3O[C@@]321 (stereo partly specified) | / | 10µM* | / | ? | ?
CC(OC(=O)c1ccc(S(C)(=O)=O)c([N+](=O)[O-])c1)C(=O)NC1C2CC3CC(C2)CC1C3 (stereo unspecified) | / | 32µM* | -97* | / | /
SMILES | HCV inh | FMDV inh | HCMV antiviral | VACV mCherry inh | VACV Venus inh
Cc1ccc(C)c(S(=O)(=O)/N=C2\C=C(NS(=O)(=O)c3ccccc3)C(=O)c3ccccc32)c1 | 4% | -11% | 18 | ? | 9%
CCOC(=O)N1CCN(S(=O)(=O)c2ccc(C(=O)Nc3sc4c(c3C(=O)OC)CCN(C)C4)cc2)CC1 | ? | -12% | -62* | -5% | ?
CCOc1ccc(NS(=O)(=O)c2ccc(C(=O)NCc3ccncc3)cc2)cc1 | 7.1µM* | 5% | -22 | -3% | -23%
CCC[C@H]1[C@@H](NS(=O)(=O)c2cc(Cl)cc(Cl)c2)CC[C@@]23CCCN2C(=O)CCC[C@@H]13 | / | / | 2 | / | /
Cc1cccc(CS(=O)(=O)c2ncc(Cl)c(C(=O)Nc3nc4ccc(F)cc4s3)n2)c1 | / | 16µM* | -60* | ? | ?
COc1cc(/C=C2\SC(N)=NC2=O)ccc1O | ? | 14% | -75* | -17% | ?
CC1CCC/C(=C\c2ccc(O)cc2)C1=O (stereo unspecified) | 8% | 81% | -35 | / | /
O=C(Cc1ccsc1-c1ccccc1)NO | 10µM* | -18% | -32 | / | -24%
CCOC(=O)c1c(NC(=O)COC(=O)C2CCC2)sc(C(=O)N(C)C)c1C | -25% | -20% | 18 | i | -11%
O=C(Cc1ccc(Cl)cc1)NC1CCCCCC1 | -5% | 45% | 13 | i | -8%
COc1ccccc1/C=C/c1nc(C#N)c(NCc2ccccc2)o1 | / | 3% | -24 | -11% | -9%
Cc1ccc(NC(CNS(=O)(=O)c2ccc(Cl)cc2)c2ccccc2)cc1 (stereo unspecified) | ? | -12% | -80* | -28% | ?
NC(N)=NC(N)=Nc1ccc2ccccc2c1 | ? | -7% | -69* | / | /
CCOc1ccc(NS(=O)(=O)c2ccc3c(c2)CCN3C(=O)C2CCC2)cc1 | -19% | / | ? | i | -5%
CC(C)(C)OC(=O)N[C@@H](Cc1ccccc1)c1nnc(SCC(N)=O)o1 | 10% | 0% | 3 | / | /
Cc1ccc(S(=O)(=O)Nc2ccc3nc(C)sc3c2)c(C)c1 | ? | 24% | -33 | / | /
Fc1cc(F)c2ncc3c(-c4ccccc4)nn(-c4cccc(Cl)c4)c3c2c1 | / | -2% | 14 | 4% | 8%
c1ccc2c(NC3CCNCC3)nc(-c3ccoc3)nc2c1 | / | -12% | / | / | /
COc1ccc(C(NC(C)=O)c2cc(Cl)c3cccnc3c2O)cc1OC (stereo unspecified) | 2µM* | -17% | -100* | ? | ?
Fc1ccc(CNC(=S)Nc2cccc(C(F)(F)F)c2)cc1 | ? | -49% | -36 | -6% | ?
CC(NC(=O)Nc1ccc(O)cc1)(C(F)(F)F)C(F)(F)F | 4% | -5% | -3 | / | 13%
COC(=O)[C@H]1CC(=O)N[C@@H]1c1ccc(OC(C)C)c(OC)c1 | / | / | -3 | / | /
CN(Cc1ccc(Cl)s1)C(=O)CCl | ? | 11µM* | 135 | -16% | -25%
O=S(=O)(Nc1ccc(Cc2ccncc2)cc1)c1ccc(Cl)c(Cl)c1 | 7.9µM* | -6% | ? | / | /
CCOc1ccccc1N(CC(=O)NCCSCc1ccco1)S(=O)(=O)c1ccccc1 | 13µM* | -9% | -15 | -8% | -18%
SMILES | HCV inh | FMDV inh | HCMV antiviral | VACV mCherry inh | VACV Venus inh
CCn1ccc2c(OCC(=O)Nc3ccc(OC)cc3OC)cccc2c1=O | / | -20% | 5 | -15% | -14%
Cc1cc2oc(=O)cc(Cn3ncc(Cl)c(Cl)c3=O)c2cc1Cl | 11µM* | ? | / | -8% | -6%
Cc1ccc(-n2nc(C(=O)NC(C)C)c(=O)n(C)c2=O)cc1 | / | 13% | -9 | -7% | -7%
CSc1ccccc1NC(=O)CN1CCN(c2ccccn2)CC1 | 4% | -8% | -63* | / | /
CCN(CC)CCCOC(=O)C(OC)(c1ccccc1)c1ccccc1 | 8% | / | -24 | ? | -19%
CC1CCCCN1S(=O)(=O)c1ccc(C(=O)Nc2nnc(-c3ccco3)o2)cc1 (stereo unspecified) | ? | 0% | -70* | ? | ?

Screening results as filed in PubChem BioAssay.
